This is a sample that favours compounds with a hit; in the whole collection about 2.4% have one here.
D2 ag-1: agonists of human D2 dopamine receptor (beta-arrestin); 360,000 tested, 0.084% active; activation, % (test concentration not listed); AID 624465; DiscoveRx PathHunter D2 beta-arrestin, luminescence, 90 min; 100% = 57 uM dopamine signal; in the data active = activation above about 40%; inconclusive = between about 15% and that limit
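DiscoveRx PathHunter D2 beta-arrestin cells (2,100/well) attached overnight, then compound-stimulated 90 min at 37 C in HBSS/10 mM HEPES/0.1% Tween-20 buffer; beta-galactosidase complementation read by luminescence after 1 h at ambient temperature. Dopamine 57 uM final (EC100) as control.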
D2 PAM-1: positive allosteric modulators of human D2 dopamine receptor. HEK293 T-REx D2, calcium flux, EC20 dopamine potentiation. potentiation, % at 10 µM. 340,000 tested, 0.34% active;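 active = potentiation over 3 SD above the plate norm, cut at about 30% in these data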
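Using a no-wash calcium dye in inducible, force-coupled HEK293 Trex cells expressing D2, we tracked fluorescence each second for 180 s after compound, then for 180 s after EC20 dopamine to detect augmented signalling.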
D2 antag: D2 dopamine receptor (human) antagonism. P14416. HEK293 TREx D2 cells, calcium flux, dopamine EC80. inhibition, % at 10 µM. 340,000 tested, 2% active. AID 485344; in the data active = inhibition above about 30%; inactive = below that, where a call was filed
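HEK293 T-REx D2 cells, tet-induced, calcium dye no-wash. Cpd pintool add, 180 s kinetic, then EC80 DA, 180 s kinetic. Ca flux read.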
D2 ag-2: D2 dopamine receptor (human) agonism; 340,000 tested, 0.53% active; HEK293 T-REx D2 cells, calcium flux agonist mode; P14416; activation, % at 2 µM;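 active = activation over 3 SD above normal in the single-dose calcium agonist read, cut at about 30% in these data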
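Tetracycline-induced HEK293 T-REx cells with force-coupled D2 receptor, plated overnight at 30 C, loaded with no-wash calcium dye. After a 10 s baseline, compound was pin-added and calcium flux read kinetically for 180 s; calcium rises flagged agonists.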
D2 PAM-2: positive allosteric modulators of human D2 dopamine receptor; AID 624464; DiscoveRx D2 beta-arrestin cells, luminescence, 90 min; 100% = 57 uM dopamine signal; P14416; potentiation, % (test concentration not listed); 360,000 tested, 0.23% active; in the data active = potentiation above about 50%; inconclusive = mostly about 30% to 49%
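PathHunter beta-arrestin assay in DiscoveRx D2 cells. Compounds were added with an EC20 of dopamine (50 nM final) for 90 min at 37 deg C. Luminescence was read 1 h after detection reagent, with 57 uM dopamine as the EC100 control.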
D3 arrestin ag: confirmation of human D3 dopamine receptor agonists, beta-arrestin; shares compounds with D2 ag-2; DiscoveRx D3 beta-arrestin cells, luminescence, 90 min; Potency, µM (series often up to 76.9 µM), most hits filed as activators; 2,300 tested, 4% active; also: nearly all actives have a fitted effect of over 70% in size
Target sequence (P35462 whole entry, looked up): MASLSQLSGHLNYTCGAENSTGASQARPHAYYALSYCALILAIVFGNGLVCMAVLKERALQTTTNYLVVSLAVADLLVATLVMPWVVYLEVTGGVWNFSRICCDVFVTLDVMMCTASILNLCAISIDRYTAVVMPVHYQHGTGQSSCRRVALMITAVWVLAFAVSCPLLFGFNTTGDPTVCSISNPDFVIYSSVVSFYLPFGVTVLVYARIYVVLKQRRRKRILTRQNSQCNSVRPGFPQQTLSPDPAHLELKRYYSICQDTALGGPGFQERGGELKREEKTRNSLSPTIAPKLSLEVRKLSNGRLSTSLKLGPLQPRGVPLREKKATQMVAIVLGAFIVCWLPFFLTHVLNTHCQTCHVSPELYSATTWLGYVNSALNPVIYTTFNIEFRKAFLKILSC
D2 ag-3: counter-screen for D3 agonists: human D2 dopamine receptor agonism; 2,300 tested, 5.9% active; DiscoveRx PathHunter D2 beta-arrestin, luminescence, 90 min; response scale: percent relative to full dopamine signal; shares compounds with D2 ag-2; AID 720507; Potency, µM (series often up to 76.9 µM), most hits filed as activators; also: nearly all actives have a fitted effect of over 70% in size
Numbers stand for hits. Unless noted, calls follow the shape of the dose curve; as a rule, active = well fitted activation curve with a large enough effect; inconclusive = small, poorly fitted or top-dose-only effect; inactive = flat fitted curve, though single readings scatter.

How did COc1cc(C(=O)Nc2ccccc2N2CCCCC2)cc(OC)c1OC do in these assays?
D2 ag-1: inactive; D2 PAM-1: inactive; D2 antag: inactive; D2 ag-2: inactive; D2 PAM-2: inactive

Results for CCCN(CC(=O)Nc1ccccc1C)C(=O)c1ccc2c(c1)OCO2 ?
D2 ag-1: inactive; D2 PAM-1: inactive; D2 antag: inactive; D2 ag-2: inactive; D2 PAM-2: inactive; D3 arrestin ag: inactive; D2 ag-3: inactive

What do the screens show for `Brc1ccccc1OCCCN1CCOCC1`?
D2 ag-1: inactive; D2 PAM-1: inactive; D2 antag: inactive; D2 ag-2: inactive; D2 PAM-2: inactive

How did CCOC(=O)c1ccc(N2C(=O)Cc3ccccc3C2=O)cc1 do in these assays?
D2 ag-1: inactive; D2 PAM-1: inactive; D2 antag: inactive; D2 ag-2: inactive; D2 PAM-2: inactive

Results for CC(C)[C@@H](C(=O)N1CCN(Cc2ccc3c(c2)OCO3)CC1)n1nnc2ccccc2c1=O ?
D2 ag-1: inactive; D2 PAM-2: inactive

Results for COC(=O)C1CCN(Cc2cn(-c3ccccc3)nc2-c2ccc3c(c2)OCO3)CC1 ?
D2 ag-1: inactive; D2 PAM-1: inactive; D2 antag: 81.9; D2 ag-2: 41.4; D2 PAM-2: inactive; D3 arrestin ag: inactive; D2 ag-3: inactive

Results for O=C(NCCOCC(F)(F)C(F)F)c1cc(F)c(F)cc1Cl ?
D2 ag-1: inactive; D2 PAM-1: inactive; D2 antag: inactive; D2 ag-2: inactive; D2 PAM-2: inactive

Results for O=C(O)CCn1cc(-c2ccc(F)cc2)nc1-c1ccncc1 ?
D2 ag-1: inactive; D2 PAM-2: inactive; D3 arrestin ag: inactive; D2 ag-3: inactive

Results for COc1cc(/C=C2/SC(=S)NC2=O)ccc1OS(=O)(=O)c1ccc(C)cc1 ?
D2 ag-1: inactive; D2 PAM-1: inactive; D2 antag: inactive; D2 ag-2: inactive; D2 PAM-2: inactive

What do the screens show for `Cc1cc(O)c(C(C)C)cc1N=Nc1ccccc1C(=O)O`?
D2 ag-1: inactive; D2 PAM-1: inactive; D2 antag: inactive; D2 ag-2: inactive; D2 PAM-2: inactive

What do the screens show for `CN(C)c1ccc(S(=O)(=O)NCC(=O)NCCOc2ccccc2F)cc1[N+](=O)[O-]`?
D2 ag-1: inactive; D2 PAM-1: inactive; D2 antag: inactive; D2 ag-2: inactive; D2 PAM-2: inactive

Results for CN(C)S(=O)(=O)c1ccc(Cl)c(NC(=O)CN2CCN(c3ccccn3)CC2)c1 ?
D2 ag-1: inconclusive; D2 PAM-1: inactive; D2 antag: inactive; D2 ag-2: 69.1; D2 PAM-2: inactive; D3 arrestin ag: inconclusive; D2 ag-3: 31.6µM

Results for CCc1nnc(NC(=O)c2ccc(OC)cc2)s1 ?
D2 ag-1: inactive; D2 PAM-1: inactive; D2 antag: inactive; D2 ag-2: inactive; D2 PAM-2: inactive

What do the screens show for `COc1ccc(CCN=Cc2ccccc2O)cc1OC`?
D2 ag-1: inactive; D2 PAM-1: inactive; D2 antag: inactive; D2 ag-2: inactive; D2 PAM-2: inactive

What do the screens show for `CCOc1ccc(C=NCC(O)c2ccccc2)cc1` (configuration not stated)?
D2 ag-1: inactive; D2 PAM-1: inactive; D2 antag: inactive; D2 ag-2: inactive; D2 PAM-2: inactive; D3 arrestin ag: inactive; D2 ag-3: inactive

What do the screens show for `C=CC[C@]12CCc3ccccc3C1N(c1ccc(C(=O)OCC)cc1)C2=O` (some centres not stated)?
D2 ag-1: inactive; D2 PAM-1: inactive; D2 antag: inactive; D2 ag-2: inactive; D2 PAM-2: inactive; D3 arrestin ag: inactive; D2 ag-3: inactive

Screening results from PubChem.
